About 3,700 (7%) of roughly 53,000 sequences were called active. The entries come from a sample that favours actives as a whole. Unmarked numbers belong to inactive results.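 How the source made its calls: active means gene knockdowns whose robust z-score for IL-1 alpha signal is at least 2 or at most -2, so actives lie on both sides; inactive means the rest.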

A short description of the assay: Components of the Cytosolic LPS Sensing Pathway: Gene Identification via Genome-wide siRNA Screen.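 Further: robust z of the log signal after scaling to non-targeting control siRNA wells of the plate.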 To be noted: RAW264.7 macrophages, IL-1a HTRF, actives lie on both sides, screened at 100 nM (by protocol), cells primed 5 h with Pam3CSK4 first. Summed up:
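Three distinct siRNAs per gene were tested singly at 100 nM in RAW264.7 macrophages. Following Pam3CSK4 priming and 24 hour LipidA transfection, IL-1a secretion was read by HTRF.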
(TR-FRET usually uses a lanthanide donor and a delayed reading to cut background.)
Regarding CGUACCAUGUAAAUUCUAUTT against Impa1, the z-score is 0.843.

For the sequence GCUAGAGACGAGAAGAUGATT against Ano10, the z-score is -2.47 (active).

As to CGAUAAAAGACCCAAAUUATT against Emx2, the z-score is 1.86.

Regarding GGAGUCACCAGACUUGUGUTT against Svs3b, the z-score was 0.637.

For GGGAAGAAGCUAAAGAAGATT against Wipf1, the z-score was 1.44.

On to GGAUGAAGUGUGUUUUGGCTT against Sim1, for which the z-score is 0.95.

On to CCAAGCUACCAGGGUUUUUTT against Abcb9, for which the z-score is 2.1 (active).

Regarding GUCCCACUGUCCAGUUACATT against Gm9946, the z-score was -0.565.

Consider CCAUAAUUCAGCUAGACCUTT against Axin1, for which the z-score was 0.201.

With GGAGAUGCGAGUACAACUGTT against Ermn, the z-score is 0.479.

On to GGUGGAUUUUGAAACUAUUTT against Pcdhb17, for which the z-score is 1.11.

Turning to GCCGUUUUAUUCACGUGAATT against Erp27, the z-score was -1.36.

For CCGUGGACUAUAACAACUCTT against Mgat5b, the z-score is 1.61.

Regarding GGCAAGCACAAUGAUCAUUTT against Trappc11, the z-score was -2.36 (active).

For GGAGACUGAGGAAGAAUCUTT against Atcay, the z-score is -0.302.

GGAAAAUCUUAGGAAGAUGTT against Elf4: the z-score is -0.39.

For the sequence GCUGAUGUAAGUAUUCUAGTT against Pdcl, the z-score was 0.1.

With GGUGUUUGAGUCAACAGACTT against Oard1, the z-score is -2.1 (active).

Regarding GCCGUUCCCAUUAUCGUUUTT against Tmem87a, the z-score was -0.693.

With CGUCAAUUCACACCAUUCATT against Gsk3a, the z-score was -1.25.

Take ACAUUUAUCACGACCCUUCTT against Olfr777: the z-score is 1.3.

For GCAUCACUGCCACAGUGCATT against Olfr159, the z-score was -0.133.

As for GGUUGGAGAUCUCAUCUAUTT against Exosc3, the z-score was 0.699.

Turning to GGAUAAGAAACACAAGAAGTT against Srrm1, the z-score was 2.04 (active).

With GGUUUUAAAGCACUUUGUATT against Jazf1, the z-score is 0.288.

As for GUAUUAUAGACACCUUGCATT against Phip, the z-score was -0.835.

Take CCGACACAAGAUGCUCAGUTT against Tmem9: the z-score was -2.3 (active).

For GGCUCAACCAAGAAAGGCUTT against 4930591A17Rik, the z-score was -1.28.

With CCAUGUGACAGCAUUGUUGTT against Axin1, the z-score is 0.754.

With GCACUGGACUUAGGAUGGUTT against Ankrd22, the z-score is 2.2 (active).

For the sequence “GGAGCUGGUGGAUCUGAAGTT against Ubfd1”, the z-score is 1.26.

On to GCACCAAUACAUUUGGACCTT against Nabp1, for which the z-score is 1.74.

In the case of GGAUUGUCCACAUGGAACUTT against Ccl27a, the z-score is -0.112.

In the case of GGAACAAAGAGGUGAUGUUTT against Olfr109, the z-score was -0.949.

Regarding GGAUUGCAUUAGGAAAGAATT against Fancl, the z-score is 0.0536.

Regarding GGGUUAAGGUAGUUUCUAATT against 4930579C12Rik, the z-score is 0.613.

Regarding GCGUAGGUUACGUUCAAGGTT against Ermard, the z-score was 2.74 (active).

For the sequence GGACAAGACCAGCAAAUACTT against Six6, the z-score was -1.58.

On to GGGUCUCAGCAGUGCAAACTT against Txnip, for which the z-score is -0.486.

Regarding GGUUCAACACGAUGUUCGATT against Nr1i2, the z-score was 0.162.

In the case of GCUCAUACCUAUCUCAAGGTT against Tnfsf9, the z-score was 0.365.

Take GGACUUCAGCAACUAUAGUTT against Ggt7: the z-score was -0.631.

On to GCAGGCGAUAUAGAAGCAATT against Frg1, for which the z-score is 0.475.

Turning to CGACGCAUUGAGGCAAUCUTT against Camsap3, the z-score was -0.483.

Turning to GGGCAGGGACAUUAGUCAUTT against Zfp106, the z-score was 2.88 (active).

Consider GGAAUAUUACCAGUCGGAATT against Marveld3, for which the z-score is 0.469.

Turning to CCUACUAAACUCAGUCUUUTT against Kap, the z-score was 1.08.

For the sequence GCAUCAGGCCCGUUCAGAATT against Ddx4, the z-score was 3.23 (active).

As to GCAAUUAUAACUUAGAAGGTT against Eml3, the z-score was 0.149.

Regarding AUCCAUUUUGUGCUAGGCATT against Cacfd1, the z-score is 0.473.

As for GGUGUCAACUUUAUUCUUUTT against Rab1a, the z-score was 0.813.

Turning to GGCGGUCAAGUGAGGUUCUTT against Hhex, the z-score was 3.62 (active).

Consider GCAGAGGAGUGAAUAGAUATT against Dtx3l, for which the z-score is 0.45.

For the sequence GGUAUCACUACUUUUUAGUTT against Eri3, the z-score is -0.742.

Regarding GCUUAUAUGGCCUGAGAGATT against Tmem199, the z-score is -0.74.

GGCUAUUUCUUUUUAUGCUTT against Ak4: the z-score was 0.911.

With GGAAUUGGCAUCCUUAAGCTT against Cops3, the z-score was 2.43 (active).

Regarding CGAAAACUUCAUAGCUACATT against Hmg20a, the z-score was -1.95.

In the case of GGUCAUCCUCAAGUCUCCUTT against Stmn3, the z-score is -2.28 (active).

For GGGCUUUGAUCAGUUCUACTT against Hoxd11, the z-score was 1.88.

In the case of GGGCCUAUGUGCUUUAUAUTT against Usp8, the z-score was -0.0584.

Consider CCCAUCAUCUUCCCAUUCGTT against Olfr146, for which the z-score is -0.204.

GGAGCUGUCCAGGUUUAUUTT against Psmd6: the z-score is -2.72 (active).

Turning to GGAGAAGACCAUAAAGAAGTT against Flywch1, the z-score is -0.554.

On to GGGCCUAUCUGAAAGUUUATT against Nrm, for which the z-score is -0.262.

With CCUUGAAAAGUCUAAACGUTT against Tmod2, the z-score is 0.375.

With CGUAAUACAAUCCAGUUCATT against Aqr, the z-score was -2.18 (active).

GAGUGAGAAAGCCAGAGACTT against Acaa1a: the z-score was 0.188.

GGUCUCCUCCAAGAUGAUGTT against Mettl3: the z-score was -1.01.

Values taken from PubChem BioAssay AID1508600 (Functional Genomics Laboratory (NCATS/FGL), 2020).
